VLA-4 allo ag: enhancers of LDV-FITC binding to VLA-4 integrin, primary screen, Jurkat cells, flow cytometry. Integrin alpha-4 (Homo sapiens), P13612. 24,000 tested, under 10 active. activation, % at 10 µM (by protocol);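 active = fluorescent ligand binding to cells raised by more than 40% of the manganese-induced maximum; inconclusive = compound's own fluorescence above 85% of the ligand control signal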
VLA-4 antagonist: inhibitors of LDV-FITC binding to Mn2+-activated VLA-4, primary screen, Jurkat cells; LDV-FITC binding with Mn2+, flow cytometry; 100% = Mn2+-driven binding gain fully reversed; inhibition, % at 10 µM (by protocol); actives 0.2% (n = 24,000); AID 529, 2006;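 active = inhibition above 50%; inconclusive = compound itself fluorescent, judged against control cell fluorescence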
FPR ligand: human FPR ligands by binding competition, primary screen, cell-based, FPRL1 counter-screen, flow cytometry | inhibition, % (no concentration beside the values) | actives 0.74% (n = 24,000) | FPR-expressing cells, fluorescent ligand binding | fMet-Leu-Phe receptor (Homo sapiens), P21462 | AID 440, 2006
Target sequence (P21462 whole entry, looked up): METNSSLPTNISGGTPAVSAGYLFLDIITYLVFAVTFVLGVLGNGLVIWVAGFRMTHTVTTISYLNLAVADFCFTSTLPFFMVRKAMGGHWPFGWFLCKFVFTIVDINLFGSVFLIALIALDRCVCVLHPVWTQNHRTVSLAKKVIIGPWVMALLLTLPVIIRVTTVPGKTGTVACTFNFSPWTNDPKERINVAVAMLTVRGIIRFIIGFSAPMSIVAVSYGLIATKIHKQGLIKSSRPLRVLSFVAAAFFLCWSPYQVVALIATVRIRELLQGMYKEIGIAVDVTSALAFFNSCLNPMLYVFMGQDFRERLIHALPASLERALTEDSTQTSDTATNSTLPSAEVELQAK
FPRL1 binder: human FPRL1 ligands by binding competition, primary screen, cell-based, FPR counter-screen, flow cytometry; FPRL1-expressing cells, fluorescent ligand binding inhibition; inhibition, % (test concentration not listed); actives 0.3% (n = 24,000); AID 441, 2006
26S disassembly: inhibitors of ATP-driven 26S proteasome dissociation, primary screen, biochemical, bead-based flow cytometry, GFP-tagged proteasome | actives 0.2% (n = 24,000) | inhibition of disassembly, % (test concentration not listed) | AID 751, 2007 | anti-FLAG beads, GFP-proteasome disassembly;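 active = inhibition of disassembly above about 33%, limit read from the data; inconclusive = likely self-fluorescent, control bead median signal at least 40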;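 also: higher percent means more bead fluorescence retained so stronger block of disassembly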
Autofluor Jurkat: compound autofluorescence on Jurkat cells, primary screen, artefact control for VLA-4 allosteric ligand project, cell-based, flow cytometry; stronger effect = higher value; 1 = vehicle-only cell background; AID 576, 2007; actives 0.61% (n = 24,000); fluorescence ratio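 (tested at 10 µM compound in the well)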;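 active = fluorescence ratio above 2.44, which is 1 plus 3 SD of all ratios; inconclusive = signal too bright to measure linearly, ratio around 10 or more; inactive = fluorescence ratio below 2.44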;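 also: green fluorescence of cells measured with 488 nm excitation and 530 nm emission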
Hits are given with their value. Hits are enriched below; roughly 1.9% of the tested compounds scored in any of these assays. Rule as the data show it, unless noted: active = inhibition above about 30%; inconclusive = no clear call, values can overlap the other calls; inactive = below that.

Screening O=C(O)c1cc(S(=O)(=O)Nc2ccc3c(c2)OCCO3)c(Cl)cc1Cl returned VLA-4 allo ag inactive, VLA-4 antagonist inactive, FPR ligand inactive, FPRL1 binder inactive, 26S disassembly inactive and Autofluor Jurkat inactive.
`COc1ccc(CCn2c(-c3ccco3)nc3nc4ccccc4nc32)cc1` gave VLA-4 allo ag inconclusive, VLA-4 antagonist inconclusive, FPR ligand inactive, FPRL1 binder inactive, 26S disassembly inactive and Autofluor Jurkat inactive.
For COCCN1C(=O)C(O)=C(C(=O)c2ccco2)C1c1cccc(Oc2ccccc2)c1 (centres undefined) the results were FPR ligand 72 and FPRL1 binder inactive.
`CC(=O)NCCn1c(SCc2cc(=O)n3cc(Cl)ccc3n2)nc2ccccc2c1=O` gave VLA-4 allo ag inactive, VLA-4 antagonist inactive, FPR ligand inactive, FPRL1 binder inactive, 26S disassembly inactive and Autofluor Jurkat inactive.
For O=c1c[n+]([O-])c2ccccc2n1OCc1c(F)cccc1F the results were VLA-4 allo ag inconclusive, VLA-4 antagonist inconclusive, FPR ligand inactive, FPRL1 binder inactive, 26S disassembly inactive and Autofluor Jurkat 3.1.
Screening O=C(NC1CCCCCC1)C1c2ccccc2C(=O)N1Cc1cccnc1 (centres undefined) returned VLA-4 allo ag inactive, VLA-4 antagonist inactive, FPR ligand inactive, FPRL1 binder inactive, 26S disassembly inactive and Autofluor Jurkat inactive.
For O=c1cc(NCc2ccco2)[nH]c(=O)n1-c1ccc(Br)cc1 the results were VLA-4 allo ag inconclusive, VLA-4 antagonist inconclusive, FPR ligand inactive, FPRL1 binder inactive, 26S disassembly inactive and Autofluor Jurkat inactive.
`COC(=O)c1ccc2c(c1)N(Cc1nc(-c3cccc(Cl)c3)oc1C)C(=O)C1CCCN21` (centres undefined) gave VLA-4 allo ag inactive, VLA-4 antagonist inactive, FPR ligand inactive, FPRL1 binder inactive, 26S disassembly 81.4 and Autofluor Jurkat inactive.
Screening CC(C)C(c1nnnn1C1CCCC1)N1CCN(C(=O)c2ccco2)CC1 (centres undefined) returned VLA-4 allo ag inactive, VLA-4 antagonist inactive, FPR ligand inactive, FPRL1 binder inactive, 26S disassembly inactive and Autofluor Jurkat inactive.
COc1cccc2sc(Nc3nnc(-c4ccc(F)cc4)o3)nc12 was read as VLA-4 allo ag inactive, VLA-4 antagonist 90 and Autofluor Jurkat inactive.
Cc1ccc(C2/C(=C(/O)c3ccc(Br)cc3)C(=O)C(=O)N2Cc2ccco2)o1 (centres undefined) was read as FPR ligand 31 and FPRL1 binder inactive.
N#Cc1nc(COc2ccccc2F)oc1NCc1ccc(F)cc1 was read as VLA-4 allo ag inactive, VLA-4 antagonist inactive, FPR ligand inactive, FPRL1 binder inactive, 26S disassembly inactive and Autofluor Jurkat inactive.
Screening CCN(c1ccccc1)S(=O)(=O)c1cnc[nH]1 returned VLA-4 allo ag inactive, VLA-4 antagonist inactive, FPR ligand inactive, FPRL1 binder inactive, 26S disassembly inactive and Autofluor Jurkat inactive.
Screening O=C(OCc1cccs1)c1ccccc1NS(=O)(=O)c1ccc2c(c1)OCCO2 returned VLA-4 allo ag inactive, VLA-4 antagonist inactive, FPR ligand inactive, FPRL1 binder inactive, 26S disassembly inactive and Autofluor Jurkat inactive.
For CCOC(=O)Cc1cc(=O)n2[nH]c(C)c(-c3ccc(Cl)cc3)c2n1 the results were FPR ligand 54 and FPRL1 binder inactive.
COc1ccc(OC)c(C(=O)c2nc3c(n2O)CCCCC3)c1 was read as VLA-4 allo ag inactive, VLA-4 antagonist inactive, FPR ligand 54.4, FPRL1 binder 52.2, 26S disassembly inactive and Autofluor Jurkat inactive.
`CCN(CCCc1ccccc1)CCCc1ccccc1` gave VLA-4 allo ag inactive, VLA-4 antagonist inactive, FPR ligand 54, FPRL1 binder inactive, 26S disassembly inactive and Autofluor Jurkat inactive.
COc1ccc(N2CCN(C(=O)CCNS(=O)(=O)c3ccc(Br)s3)CC2)cc1 was read as VLA-4 allo ag inactive, VLA-4 antagonist inactive, FPR ligand inactive, FPRL1 binder inactive, 26S disassembly inactive and Autofluor Jurkat inactive.
`CCn1c(C)cc(=S)c2ccccc21` gave VLA-4 allo ag inactive, VLA-4 antagonist inactive, FPR ligand inactive, FPRL1 binder inactive, 26S disassembly inactive and Autofluor Jurkat inactive.
COc1ccc(CCN2CCC(Nc3nc4ccccc4n3Cc3ccc(F)cc3)CC2)cc1 was read as VLA-4 allo ag inconclusive, VLA-4 antagonist inconclusive, FPR ligand inactive, FPRL1 binder inactive, 26S disassembly inactive and Autofluor Jurkat 2.57.
`COc1cc(C2C(C(=O)c3ccco3)=C(O)C(=O)N2Cc2cccnc2)cc(OC)c1OC` (centres undefined) gave FPR ligand inactive and FPRL1 binder inactive.
Clc1ccc(Cn2c(CN3CCCC3)nc3ccccc32)cc1 was read as VLA-4 allo ag inactive, VLA-4 antagonist inactive, FPR ligand inactive, FPRL1 binder inactive, 26S disassembly inactive and Autofluor Jurkat inactive.
Screening C/C(=C1/SC(N2CCCC2)=NC1=O)c1ccc(Br)cc1 returned VLA-4 allo ag inactive, VLA-4 antagonist inactive, FPR ligand 42, FPRL1 binder inactive, 26S disassembly inactive and Autofluor Jurkat inactive.
COc1ccccc1Cn1c(-c2ccco2)nc2nc3ccccc3nc21 was read as VLA-4 allo ag inconclusive, VLA-4 antagonist inconclusive, FPR ligand inactive, FPRL1 binder inactive, 26S disassembly inactive and Autofluor Jurkat 2.61.
Cc1ccc(-n2cc(C(C)(C)C)[nH]c2=S)cc1 was read as VLA-4 allo ag inactive, VLA-4 antagonist inactive, FPR ligand inactive, FPRL1 binder inactive, 26S disassembly inactive and Autofluor Jurkat inactive.
`NC1=CC(=O)c2cccc3cccc1c23` gave VLA-4 allo ag inconclusive, VLA-4 antagonist inconclusive, FPR ligand inactive, FPRL1 binder inactive, 26S disassembly inactive and Autofluor Jurkat 3.5.
For COc1ccccc1CNC(=O)N[C@@H](Cc1ccccc1)C(=O)O the results were VLA-4 allo ag inactive, VLA-4 antagonist inactive, FPR ligand inactive, FPRL1 binder inactive, 26S disassembly inactive and Autofluor Jurkat inactive.
Screening CCOc1cccc(/C(O)=C2/C(=O)C(=O)N(Cc3ccco3)C2c2ccncc2)c1 (centres undefined) returned FPR ligand 48 and FPRL1 binder inactive.
